{
  "source": "paper PMC5540273",
  "about": "(PLoS ONE, 2017);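 further: KINOMEscan kinase panel screen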",
  "data": [
    {"system": "ERBB3", "details": "concentration: 1 μM,replicates: in singlicate; n = 1", "units": {"%Inh": "%"}, "values": [
      {"smiles": "Cl.Cl.NC[C@H](Cc1ccc(C(F)(F)F)cc1)NC(=O)c1cc(Br)c(-c2ccnc3[nH]ccc23)s1", "note": "[GSK1487252]", "%Inh": 0},
      {"smiles": "Nc1nc(Nc2ccccc2)cc(-c2ccc3c(N)n[nH]c3c2)n1", "note": "[GSK2225749]", "%Inh": 0},
      {"smiles": "CC(C)Nc1cc(-c2ccc3c(N)n[nH]c3c2)nc(N)n1", "note": "[GSK2221681]", "%Inh": 0},
      {"smiles": "CC(C)N1C(=O)Cc2cc(Nc3ncc(C(F)(F)F)c(NCc4cccc(S(C)(=O)=O)c4)n3)ccc21", "%Inh": 13},
      {"smiles": "Cl.Cl.NC[C@H](CC1CCCCC1)NC(=O)c1cc(Br)c(-c2ccnc3[nH]ccc23)s1", "note": "[GSK1581427]", "%Inh": 0},
      {"smiles": "CN(C)CC(O)COc1ccc(Nc2nccc(-c3cnn4nc(N5CCOCC5)ccc34)n2)cc1", "note": "(centres unmarked) [GW767488]", "%Inh": 40},
      {"smiles": "CCN(CC)CCOc1ccc(Nc2ncc3cc(-c4c(Cl)cccc4Cl)c(=O)n(C)c3n2)cc1", "note": "[SB-601273]", "%Inh": 99.4},
      {"smiles": "Cc1n[nH]c2ccc(-c3cc(OC[C@@H](N)Cc4ccccc4)cnc3-c3ccoc3)cc12.O=C(O)C(F)(F)F.O=C(O)C(F)(F)F", "note": "[GSK507358]", "%Inh": 0},
      {"smiles": "Cc1occc1-c1nc(N)c(OC[C@@H](N)Cc2c[nH]c3ccccc23)cc1-c1cc2c(C)n[nH]c2cn1", "note": "[GSK1660450]", "%Inh": 0},
      {"smiles": "C[C@@H]1CCN(C(=O)CC#N)C[C@@H]1N(C)c1ncnc2[nH]ccc12", "%Inh": 0},
      {"smiles": "Cl.Oc1cc(-c2nc(-c3ccccc3)[nH]c2-c2ccncc2)ccc1Cl", "note": "[SB-386023]", "%Inh": 0},
      {"smiles": "O=C(NCCCN1CCOC1=O)c1cnc(NCc2cc(Cl)ccc2Cl)nc1NC1CCCC1", "%Inh": 0},
      {"smiles": "Cc1cc(C(=O)Nc2ccc(Oc3ccc4nc(NC(=O)C5CC5)cn4n3)cc2)nn1-c1ccccc1", "%Inh": 87},
      {"smiles": "Cl.Cl.Nc1nc(-c2ccc3c(N)n[nH]c3c2)cc(N2CCCC(NC(=O)c3ccccc3)C2)n1", "note": "(centres unmarked) [GSK2286775]", "%Inh": 0},
      {"smiles": "CCN(CC)CCCCNc1ncc2cc(-c3c(Cl)cccc3Cl)c(NC(=O)NC(C)(C)C)nc2n1", "%Inh": 68},
      {"smiles": "Cc1ccc2c(-c3ccncc3)c(-c3ccc(F)cc3)nn2c1.Cl", "note": "[GW461484]", "%Inh": 0},
      {"smiles": "COc1ccc(C[C@@H](CN)NC(=O)c2cc(Br)c(-c3ccnc4[nH]ccc34)s2)cc1.Cl.Cl", "note": "[GSK1389063]", "%Inh": 0},
      {"smiles": "O=C(NCCNc1ccnc(NCc2ccc(F)cc2)n1)c1cc2ccccc2s1", "note": "[GSK1379944]", "%Inh": 0},
      {"smiles": "CN(C)CCOc1ccc(-c2cc(-c3c[nH]nc3-c3ccccn3)ccn2)cc1", "note": "[GW835314]", "%Inh": 43},
      {"smiles": "CNC(=O)c1ccccc1Sc1ccc2c(/C=C/c3ccccn3)n[nH]c2c1", "%Inh": 1},
      {"smiles": "NC(=O)c1cc(-c2ccccc2)cc2c(C3CCNCC3)c[nH]c12", "note": "[GSK301362]", "%Inh": 0},
      {"smiles": "CCn1c(-c2nonc2N)nc2c(C#CC(C)(C)O)nc(OCCN)cc21.Cl.Cl", "note": "[GSK902056]", "%Inh": 0},
      {"smiles": "C[C@H]1Oc2cc(cnc2N)-c2c(nn(C)c2C#N)CN(C)C(=O)c2ccc(F)cc21", "%Inh": 0},
      {"smiles": "C[C@@H](Oc1cc(-c2cnn(C3CCNCC3)c2)cnc1N)c1c(Cl)ccc(F)c1Cl", "%Inh": 0},
      {"smiles": "C=CC(=O)Nc1cc2c(Nc3ccc(F)c(Cl)c3)ncnc2cc1OCCCN1CCOCC1", "note": "[GW781483]", "%Inh": 83},
      {"smiles": "Cc1ccc(-n2nc(C(C)(C)C)cc2NC(=O)Nc2ccc(OCCN3CCOCC3)c3ccccc23)cc1", "note": "[GW839464]", "%Inh": 26},
      {"smiles": "Cc1cc2cn[nH]c2cc1-c1cccc2c(N)c(C(N)=O)nnc12", "%Inh": 30}
    ]},
    {"system": "ERBB4", "details": "concentration: 1 μM,replicates: in singlicate; n = 1", "units": {"%Inh": "%"}, "values": [
      {"smiles": "Cl.Cl.NC[C@H](Cc1ccc(C(F)(F)F)cc1)NC(=O)c1cc(Br)c(-c2ccnc3[nH]ccc23)s1", "note": "[GSK1487252]", "%Inh": 41},
      {"smiles": "Nc1nc(Nc2ccccc2)cc(-c2ccc3c(N)n[nH]c3c2)n1", "note": "[GSK2225749]", "%Inh": 0},
      {"smiles": "CC(C)Nc1cc(-c2ccc3c(N)n[nH]c3c2)nc(N)n1", "note": "[GSK2221681]", "%Inh": 0},
      {"smiles": "CC(C)N1C(=O)Cc2cc(Nc3ncc(C(F)(F)F)c(NCc4cccc(S(C)(=O)=O)c4)n3)ccc21", "%Inh": 0},
      {"smiles": "Cl.Cl.NC[C@H](CC1CCCCC1)NC(=O)c1cc(Br)c(-c2ccnc3[nH]ccc23)s1", "note": "[GSK1581427]", "%Inh": 22},
      {"smiles": "CN(C)CC(O)COc1ccc(Nc2nccc(-c3cnn4nc(N5CCOCC5)ccc34)n2)cc1", "note": "(centres unmarked) [GW767488]", "%Inh": 33},
      {"smiles": "CCN(CC)CCOc1ccc(Nc2ncc3cc(-c4c(Cl)cccc4Cl)c(=O)n(C)c3n2)cc1", "note": "[SB-601273]", "%Inh": 82},
      {"smiles": "Cc1n[nH]c2ccc(-c3cc(OC[C@@H](N)Cc4ccccc4)cnc3-c3ccoc3)cc12.O=C(O)C(F)(F)F.O=C(O)C(F)(F)F", "note": "[GSK507358]", "%Inh": 64},
      {"smiles": "Cc1occc1-c1nc(N)c(OC[C@@H](N)Cc2c[nH]c3ccccc23)cc1-c1cc2c(C)n[nH]c2cn1", "note": "[GSK1660450]", "%Inh": 56},
      {"smiles": "C[C@@H]1CCN(C(=O)CC#N)C[C@@H]1N(C)c1ncnc2[nH]ccc12", "%Inh": 15},
      {"smiles": "Cl.Oc1cc(-c2nc(-c3ccccc3)[nH]c2-c2ccncc2)ccc1Cl", "note": "[SB-386023]", "%Inh": 23},
      {"smiles": "O=C(NCCCN1CCOC1=O)c1cnc(NCc2cc(Cl)ccc2Cl)nc1NC1CCCC1", "%Inh": 9},
      {"smiles": "Cc1cc(C(=O)Nc2ccc(Oc3ccc4nc(NC(=O)C5CC5)cn4n3)cc2)nn1-c1ccccc1", "%Inh": 19},
      {"smiles": "Cl.Cl.Nc1nc(-c2ccc3c(N)n[nH]c3c2)cc(N2CCCC(NC(=O)c3ccccc3)C2)n1", "note": "(centres unmarked) [GSK2286775]", "%Inh": 33},
      {"smiles": "CCN(CC)CCCCNc1ncc2cc(-c3c(Cl)cccc3Cl)c(NC(=O)NC(C)(C)C)nc2n1", "%Inh": 38},
      {"smiles": "Cc1ccc2c(-c3ccncc3)c(-c3ccc(F)cc3)nn2c1.Cl", "note": "[GW461484]", "%Inh": 3},
      {"smiles": "COc1ccc(C[C@@H](CN)NC(=O)c2cc(Br)c(-c3ccnc4[nH]ccc34)s2)cc1.Cl.Cl", "note": "[GSK1389063]", "%Inh": 38},
      {"smiles": "O=C(NCCNc1ccnc(NCc2ccc(F)cc2)n1)c1cc2ccccc2s1", "note": "[GSK1379944]", "%Inh": 0},
      {"smiles": "CN(C)CCOc1ccc(-c2cc(-c3c[nH]nc3-c3ccccn3)ccn2)cc1", "note": "[GW835314]", "%Inh": 0},
      {"smiles": "CNC(=O)c1ccccc1Sc1ccc2c(/C=C/c3ccccn3)n[nH]c2c1", "%Inh": 6},
      {"smiles": "NC(=O)c1cc(-c2ccccc2)cc2c(C3CCNCC3)c[nH]c12", "note": "[GSK301362]", "%Inh": 9},
      {"smiles": "CCn1c(-c2nonc2N)nc2c(C#CC(C)(C)O)nc(OCCN)cc21.Cl.Cl", "note": "[GSK902056]", "%Inh": 20},
      {"smiles": "C[C@H]1Oc2cc(cnc2N)-c2c(nn(C)c2C#N)CN(C)C(=O)c2ccc(F)cc21", "%Inh": 0},
      {"smiles": "C[C@@H](Oc1cc(-c2cnn(C3CCNCC3)c2)cnc1N)c1c(Cl)ccc(F)c1Cl", "%Inh": 0},
      {"smiles": "Cc1ccc(-n2nc(C(C)(C)C)cc2NC(=O)Nc2ccc(OCCN3CCOCC3)c3ccccc23)cc1", "note": "[GW839464]", "%Inh": 0},
      {"smiles": "Cc1cc2cn[nH]c2cc1-c1cccc2c(N)c(C(N)=O)nnc12", "%Inh": 87}
    ]}
  ]
}
